M1 ag = human M1 muscarinic receptor agonism; P11229; CHO-K1 hM1, Fluo-8 calcium fluorescence, agonist mode; 0% DMSO, 100% acetylcholine EC100; activation, % at 3 µM; hit rate 0.33% among 360,000;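 active = activation above the run's mean compound activation plus 3 SD, cut at about 16% in these data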;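 note: peak over basal fluorescence ratio within a 140 s kinetic read after compound addition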
Target sequence (P11229 whole entry, looked up): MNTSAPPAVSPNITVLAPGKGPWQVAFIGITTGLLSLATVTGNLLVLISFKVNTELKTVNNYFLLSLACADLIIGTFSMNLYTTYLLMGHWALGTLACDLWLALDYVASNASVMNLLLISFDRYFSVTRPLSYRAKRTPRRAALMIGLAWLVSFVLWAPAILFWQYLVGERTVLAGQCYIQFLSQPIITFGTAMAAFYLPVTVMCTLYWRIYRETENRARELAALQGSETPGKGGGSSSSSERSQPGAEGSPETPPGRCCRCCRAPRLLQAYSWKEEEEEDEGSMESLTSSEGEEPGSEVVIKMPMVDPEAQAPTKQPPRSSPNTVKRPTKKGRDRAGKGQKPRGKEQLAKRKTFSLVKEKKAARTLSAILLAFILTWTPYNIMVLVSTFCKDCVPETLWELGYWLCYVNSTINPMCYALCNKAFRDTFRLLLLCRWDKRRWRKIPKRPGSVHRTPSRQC
CHO-K1 Ca PAM = nonselective activator or artifact in parental CHO-K1 calcium assay; ATP EC20, Fluo-8 calcium fluorescence; 0% at ATP EC20, 100% at ATP max; activation, % at 3 µM; hit rate 0.02% among 360,000; AID 602247;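 active = activation above the run cutoff, the mean activation of all test compounds plus 3 SD, cut at about 40% in these data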;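 note: peak over basal fluorescence ratio in a 140 s read after ATP addition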
CHO-K1 Ca ag = counter-screen for M1 agonists: effect in parental CHO-K1 cells | hit rate 0.48% among 360,000 | activation, % at 3 µM | Fluo-8 calcium fluorescence; scaled to maximal ATP response, vehicle zero; in the data active = activation above about 15%;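 note: untransfected CHO-K1 host cells lacking M1 receptor as counterscreen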
CHO-K1 Ca antag = M1 antagonist counterscreen hit in parental CHO-K1 cells. ATP-induced calcium, Fluo-8 fluorescence. inhibition, % at 3 µM. hit rate 0.6% among 360,000. AID 602250;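 active = inhibition above a per-plate cutoff, the plate's mean sample inhibition plus 3 SD, cut at about 24% in these data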;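 note: 0% = DMSO plus EC80 ATP and 100% = DMSO alone without ATP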
M1 antag = blocks human M1 muscarinic receptor | inhibition, % at 3 µM | AID 588852 | hit rate 1.3% among 360,000 | CHO-K1 hM1, Fluo-8 calcium fluorescence, ACh EC80 antagonist | P11229;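 active = percent inhibition above its own plate's cutoff, namely the mean of that plate's compound wells plus 3 SD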;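 note: peak over basal fluorescence ratio during 140 s after agonist addition; 0% = ACh EC80 plus DMSO and 100% = DMSO alone without agonist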
CHRM1 PAM = potentiates human M1 receptor response to acetylcholine; P11229; CHO-K1 hM1, Fluo-8 calcium fluorescence, ACh EC20; 0% = ACh EC20, 100% = maximal ACh; activation, % at 3 µM; hit rate 0.088% among 360,000; AID 588819; in the data active = activation above about 19%, passing the limit was not always enough
An asterisk follows results filed as active. Rows were chosen to be rich in hits. Some 2.4% of all compounds tested hit in one or more screens of this group.

`COc1ccc(NC(=O)N/C=C/c2ccccc2)cc1` gave M1 ag -10, CHO-K1 Ca PAM 18, CHO-K1 Ca ag 16*, CHO-K1 Ca antag 8, M1 antag -1 and CHRM1 PAM 4.
`CN(CC(=O)Nc1ccc(C(N)=O)cc1)CC(=O)Nc1ccccc1Br` gave M1 ag 4, CHO-K1 Ca PAM -17, CHO-K1 Ca ag 1, CHO-K1 Ca antag 2, M1 antag -7 and CHRM1 PAM 5.
`O=C(C[n+]1cc(-c2ccccc2)n2c1CCC2)N1c2ccccc2Sc2ccccc21` gave M1 ag -8, CHO-K1 Ca PAM 18, CHO-K1 Ca ag 0, CHO-K1 Ca antag -6, M1 antag 99* and CHRM1 PAM -26.
`O=C(CCCSc1nc2ccccc2[nH]1)NCc1ccc(Cl)cc1` gave M1 ag -11, CHO-K1 Ca PAM 7, CHO-K1 Ca ag 3, CHO-K1 Ca antag 2, M1 antag -4 and CHRM1 PAM 5.
Screening COc1ccc(C2=NOC(C(=O)NCc3cccs3)C2)cc1 (stereo not given) returned M1 ag -2, CHO-K1 Ca PAM 17, CHO-K1 Ca ag 1, CHO-K1 Ca antag -5, M1 antag 56* and CHRM1 PAM 7.
`COc1ccc(F)cc1Cn1nc(C(=O)O)c2ccccc2c1=O` gave M1 ag -2, CHO-K1 Ca PAM -27, CHO-K1 Ca ag 1, CHO-K1 Ca antag -10, M1 antag 6 and CHRM1 PAM 1.
For COc1ccc(C2(C(=O)Nc3ccc(S(=O)(=O)Nc4nc(C)cc(C)n4)cc3)CCCC2)cc1OC the results were M1 ag -2, CHO-K1 Ca PAM 9, CHO-K1 Ca ag 0, CHO-K1 Ca antag -3, M1 antag -5 and CHRM1 PAM 6.
`COc1ccc(N2CCN(C(=O)Cn3nnc(-c4ccc(OC)c(OC)c4)n3)CC2)cc1` gave M1 ag -1, CHO-K1 Ca PAM -5, CHO-K1 Ca ag 0, CHO-K1 Ca antag -11, M1 antag -4 and CHRM1 PAM 1.
For CCCN1C=CC(=CC=C(C#N)C#N)C=C1 the results were M1 ag 10, CHO-K1 Ca PAM -22, CHO-K1 Ca ag 15, CHO-K1 Ca antag 24*, M1 antag 11 and CHRM1 PAM -1.
`COc1ccc(CCC(=O)OCC(=O)c2c(N)n(CC(C)C)c(=O)n(C)c2=O)cc1` gave M1 ag 3, CHO-K1 Ca PAM -26, CHO-K1 Ca ag 16*, CHO-K1 Ca antag 32*, M1 antag 32* and CHRM1 PAM -11.
Cc1ccnc2nc(C(=O)OCCOc3cccc(Br)c3)nn12 was read as M1 ag 3, CHO-K1 Ca PAM -5, CHO-K1 Ca ag 0, CHO-K1 Ca antag 26*, M1 antag -20 and CHRM1 PAM 23*.
`CC(C)OP(=O)(OC(C)C)C(O)c1cccc([N+](=O)[O-])c1` (stereo not given) gave M1 ag -1, CHO-K1 Ca PAM 12, CHO-K1 Ca ag 1, CHO-K1 Ca antag -9, M1 antag -12 and CHRM1 PAM 7.
CCC1CCCCN1CCCNC(=O)CC1Oc2ccc(C)cc2NC1=O (stereo not given) was read as M1 ag -14, CHO-K1 Ca PAM -10, CHO-K1 Ca ag 0, CHO-K1 Ca antag 21, M1 antag 41* and CHRM1 PAM -26.
Screening CCc1nc2ccc(C(=O)N(C)Cc3ccccc3)cn2c1N(C)CCCc1ccccc1 returned M1 ag -8, CHO-K1 Ca PAM 7, CHO-K1 Ca ag 0, CHO-K1 Ca antag 2, M1 antag 14 and CHRM1 PAM -17.
COc1ccc(CNC(=O)C(c2ccco2)N(C(=O)CNS(=O)(=O)c2ccccc2)c2ccccc2C)cc1 (stereo not given) was read as M1 ag -7, CHO-K1 Ca PAM 14, CHO-K1 Ca ag 54*, CHO-K1 Ca antag 11, M1 antag 7 and CHRM1 PAM -5.
For Cc1noc(C)c1COc1ccc(C(=O)OC(C)C(=O)Nc2ccc(S(=O)(=O)N3CCOCC3)cc2)cc1 (stereo not given) the results were M1 ag -6, CHO-K1 Ca PAM 10, CHO-K1 Ca ag 17*, CHO-K1 Ca antag 10, M1 antag 10 and CHRM1 PAM -4.
Cc1ccccc1C[n+]1cccc2ccccc21 was read as M1 ag -13, CHO-K1 Ca PAM 0, CHO-K1 Ca ag 0, CHO-K1 Ca antag -5, M1 antag 8 and CHRM1 PAM -7.
Screening O=c1[nH]c(Cc2cccc(C(F)(F)F)c2)nc2ccccc12 returned M1 ag -6, CHO-K1 Ca PAM -13, CHO-K1 Ca ag 0, CHO-K1 Ca antag -7, M1 antag -1 and CHRM1 PAM 4.
For COc1ccc(CCNC(=O)CN(Cc2ccc(Cl)cc2)S(C)(=O)=O)cc1 the results were M1 ag 0, CHO-K1 Ca PAM 5, CHO-K1 Ca ag 1, CHO-K1 Ca antag 5, M1 antag -7 and CHRM1 PAM 1.
For Oc1ccccc1N1CCN(CC(O)COC2CCCc3ccccc32)CC1 (stereo not given) the results were M1 ag -11, CHO-K1 Ca PAM -9, CHO-K1 Ca ag 2, CHO-K1 Ca antag 1, M1 antag 39* and CHRM1 PAM -29.
COc1ccc(N2CCN(C(=O)CC(C)S(=O)(=O)c3ccc4c(c3)NC(=O)CO4)CC2)cc1 (stereo not given) was read as M1 ag 3, CHO-K1 Ca PAM -18, CHO-K1 Ca ag 10, CHO-K1 Ca antag 17, M1 antag 9 and CHRM1 PAM -9.
`CCn1ccnc1CN1CCc2c([nH]c3ccccc23)C1CC(C)C` (stereo not given) gave M1 ag -6, CHO-K1 Ca PAM 7, CHO-K1 Ca ag 3, CHO-K1 Ca antag -12, M1 antag 8 and CHRM1 PAM -10.
Screening CC(=O)c1cccc(Nc2ccc(C#N)cc2)c1 returned M1 ag -5, CHO-K1 Ca PAM 11, CHO-K1 Ca ag 3, CHO-K1 Ca antag 9, M1 antag 1 and CHRM1 PAM 1.
`CC(C)C[C@H]1CN(CCCC[C@H]2CNC(=O)C(=O)N2CC2CCCCC2)C(=O)C(=O)N1CC1CCCCC1` gave CHO-K1 Ca PAM 6, CHO-K1 Ca ag 0 and CHO-K1 Ca antag -26.
`CC1CCCN(CCC(=O)Nc2ccc3c(c2)CCC3)C1` (stereo not given) gave M1 ag -7, CHO-K1 Ca PAM 15, CHO-K1 Ca ag 0, CHO-K1 Ca antag -9, M1 antag 33* and CHRM1 PAM -20.
CCCCCCN(C(=O)CCl)c1ccccc1 was read as M1 ag -8, CHO-K1 Ca PAM -4, CHO-K1 Ca ag 0, CHO-K1 Ca antag 2, M1 antag -2 and CHRM1 PAM 0.

Screens deposited in PubChem BioAssay by The Scripps Research Institute Molecular Screening Center.
